We go through 13 molecules from publication PMC12864922, “TDP-43 directly inhibits mRNA accumulation in neurites through modulation of mRNA stability”.

The full ranking holds about 9,900 sequences; the median of “r (bound/input frequency ratio)” is about 0.7, and the highest 2% start at about 6.5. This is one part of a sample in which the highest values are shown more often than they occur.

The labels stand for the following.
B1: ENSMUSG00000022095.3|Fam160b2|123:127 (ssRNA)
RNA: GGGAGUUCUACAGUCCGACGAUCGCUUCGAUAUCCGCAUGCUAAAGGAGCUGGCUGCCAUUGCGUUUGUCAAGUUUCCCCCACACGGUCCUUACCUGAACUUCUCUCCACCUCCAGAAGGGCAAGUCUGAGCCAGGAGCAUGACGGGUGGGGGAAGAUUCCUGCCACACAACUUCUGCCCACGGGCAGUCUCCUGCCUGGCCAUGCUGCCACUCUGUCCUCCAUGCCGGGGACUUCAGCUGCAGGACACCUCACCUGUUGACCCCACGAGCUGAGGUUUCAAGGAGGUGCUGGCUCCUAAGGCCUCUUGCGGUCGCACUAGUGUGGAAUUCUCGGGUGUCAAGG
B2: ENSMUSG00000004113.146|Cacna1b|6:10;184:188;241:245;249:253 (ssRNA)
RNA: GGGAGUUCUACAGUCCGACGAUCGCUUCGAUAUCCGCAUGCUACACAUCAUACUAGAGAUGCGCUCAAGGGCCUGCCUUUCACCUACACUGUCACCAUAACAGGGACCAAAUCUGGAGGAUGUCCUUGCUGUUGAUUCUGGUUUUCAGUCACAACACUUUCACUGUUUGUCAUUUCUAUGUAGUUGAUCUAGAAAAAGCAGAAAUCAAAACAGGAAAGGAAAUGUUACACAAACUUUAAAAAAAAAGUCAACAUGUAGGAAGGUCUCCAUUUUGCAUUGUUUCACACACUUCAUACCAAUGUUCUCUUGCGGUCGCACUAGUGUGGAAUUCUCGGGUGUCAAGG
B3: ENSMUSG00000031028.47|Tub (ssRNA)
RNA: GGGAGUUCUACAGUCCGACGAUCGCUUCGAUAUCCGCAUGCUACUGAAGCAGGGGGGACAGCAAAUGGGUAUGACAGGAGAAGAAUAUUUCUGUGCCCCAAGGUCAACACACAUGCCCAGUCCUGGGUCAGUCCCCUGCUGCAGUGGUGUUAUCACACCGGAAAGCCUCUUCACCUGGAGGUACAGAGGGAGAGGAAGCACAAGCCUGGCUGCUGUGGCUCAGCCAUCCACUCAGCCUACGAGUCAGAGACAGUGGGUGUCCCGGGAAGCAGGGGUACAGUGAGUGUGUGUGUAUGUACAGGGCUCUUGCGGUCGCACUAGUGUGGAAUUCUCGGGUGUCAAGG
B4: ENSMUSG00000043670.69|Diras1 (ssRNA)
RNA: GGGAGUUCUACAGUCCGACGAUCGCUUCGAUAUCCGCAUGCUACCAUUCUAUCUGCACCCCACAACCACACACUGGAGGUUUGAUCCCUGUGGAUCUGAAAACAGGGACCUGGCUAAGGAACUGCUCAUCCCAGUCAGGCCCAGAGAGGUUACCUUGCCUCUCCAUCUCUGUCCCUGUGUGCCCAGCCAUGCCCACUGUCCCUGUCCCUCACAUUCUAUCACUGUGACCUCUGGGGAGUGCCCAUUGACCUCAUCUUCCUUCACUAAUAUCUUAUUUCUUUCACCUGAUCCUGUCCUUUCCCCCUCUUGCGGUCGCACUAGUGUGGAAUUCUCGGGUGUCAAGG
B5: ENSMUSG00000004113.293|Cacna1b (ssRNA)
RNA: GGGAGUUCUACAGUCCGACGAUCGCUUCGAUAUCCGCAUGCUAGCACAGAUAGCUGGGAGGCCACGAGAGAAAGGUUGCACACAGACAGGCAGGCACUCCUUGGUGUGGUCUCUCUGUUUUGAAACUUCUGAUGACUUCUUGGUGGCUUGUUGUCUUCUACCCCAUGUUUCUCACAGGAUCUGUGUGUGUGUGUGUGUGUGUGUGUGUGUGUGUGUGUGUGUGUGUUAGCAUGUGUGUAUUAGCGUGUGUGAGUGUGUGAGCAUGCACGAGUCAUAGGAGAUGCAGGUGUAUGUGUGUGGUGUCUCUUGCGGUCGCACUAGUGUGGAAUUCUCGGGUGUCAAGG
B6: ENSMUSG00000004113.302|Cacna1b (ssRNA)
RNA: GGGAGUUCUACAGUCCGACGAUCGCUUCGAUAUCCGCAUGCUAUCCUUGGUGUGGUCUCUCUGUUUUGAAACUUCUGAUGACUUCUUGGUGGCUUGUUGUCUUCUACCCCAUGUUUCUCACAGGAUCUGUGUGUGUGUGUGUGUGUGUGUGUGUGUGUGUGUGUGUGUGUGUUAGCAUGUGUGUAUUAGCGUGUGUGAGUGUGUGAGCAUGCACGAGUCAUAGGAGAUGCAGGUGUAUGUGUGUGGUGUGCAUAUGUGUAUGUGUGUGUGUGUGUGUGUGUGUGUAGGUGUGUUCAGCAAGUGCUCUUGCGGUCGCACUAGUGUGGAAUUCUCGGGUGUCAAGG
B7: ENSMUSG00000004113.291|Cacna1b (ssRNA)
RNA: GGGAGUUCUACAGUCCGACGAUCGCUUCGAUAUCCGCAUGCUAGGUGUUCAGUGUGCACAGAUAGCUGGGAGGCCACGAGAGAAAGGUUGCACACAGACAGGCAGGCACUCCUUGGUGUGGUCUCUCUGUUUUGAAACUUCUGAUGACUUCUUGGUGGCUUGUUGUCUUCUACCCCAUGUUUCUCACAGGAUCUGUGUGUGUGUGUGUGUGUGUGUGUGUGUGUGUGUGUGUGUGUGUUAGCAUGUGUGUAUUAGCGUGUGUGAGUGUGUGAGCAUGCACGAGUCAUAGGAGAUGCAGGUGUACUCUUGCGGUCGCACUAGUGUGGAAUUCUCGGGUGUCAAGG
B8: ENSMUSG00000004113.294|Cacna1b (ssRNA)
RNA: GGGAGUUCUACAGUCCGACGAUCGCUUCGAUAUCCGCAUGCUAAUAGCUGGGAGGCCACGAGAGAAAGGUUGCACACAGACAGGCAGGCACUCCUUGGUGUGGUCUCUCUGUUUUGAAACUUCUGAUGACUUCUUGGUGGCUUGUUGUCUUCUACCCCAUGUUUCUCACAGGAUCUGUGUGUGUGUGUGUGUGUGUGUGUGUGUGUGUGUGUGUGUGUGUUAGCAUGUGUGUAUUAGCGUGUGUGAGUGUGUGAGCAUGCACGAGUCAUAGGAGAUGCAGGUGUAUGUGUGUGGUGUGCAUAUCUCUUGCGGUCGCACUAGUGUGGAAUUCUCGGGUGUCAAGG
B9: ENSMUSG00000004113.292|Cacna1b (ssRNA)
RNA: GGGAGUUCUACAGUCCGACGAUCGCUUCGAUAUCCGCAUGCUACAGUGUGCACAGAUAGCUGGGAGGCCACGAGAGAAAGGUUGCACACAGACAGGCAGGCACUCCUUGGUGUGGUCUCUCUGUUUUGAAACUUCUGAUGACUUCUUGGUGGCUUGUUGUCUUCUACCCCAUGUUUCUCACAGGAUCUGUGUGUGUGUGUGUGUGUGUGUGUGUGUGUGUGUGUGUGUGUGUUAGCAUGUGUGUAUUAGCGUGUGUGAGUGUGUGAGCAUGCACGAGUCAUAGGAGAUGCAGGUGUAUGUGUGCUCUUGCGGUCGCACUAGUGUGGAAUUCUCGGGUGUCAAGG
B10: ENSMUSG00000004113.303|Cacna1b (ssRNA)
RNA: GGGAGUUCUACAGUCCGACGAUCGCUUCGAUAUCCGCAUGCUAGUGUGGUCUCUCUGUUUUGAAACUUCUGAUGACUUCUUGGUGGCUUGUUGUCUUCUACCCCAUGUUUCUCACAGGAUCUGUGUGUGUGUGUGUGUGUGUGUGUGUGUGUGUGUGUGUGUGUGUUAGCAUGUGUGUAUUAGCGUGUGUGAGUGUGUGAGCAUGCACGAGUCAUAGGAGAUGCAGGUGUAUGUGUGUGGUGUGCAUAUGUGUAUGUGUGUGUGUGUGUGUGUGUGUGUAGGUGUGUUCAGCAAGUGGCUAUUCUCUUGCGGUCGCACUAGUGUGGAAUUCUCGGGUGUCAAGG
B11: ENSMUSG00000004113.290|Cacna1b (ssRNA)
RNA: GGGAGUUCUACAGUCCGACGAUCGCUUCGAUAUCCGCAUGCUACAGGAAGGUGUUCAGUGUGCACAGAUAGCUGGGAGGCCACGAGAGAAAGGUUGCACACAGACAGGCAGGCACUCCUUGGUGUGGUCUCUCUGUUUUGAAACUUCUGAUGACUUCUUGGUGGCUUGUUGUCUUCUACCCCAUGUUUCUCACAGGAUCUGUGUGUGUGUGUGUGUGUGUGUGUGUGUGUGUGUGUGUGUGUGUUAGCAUGUGUGUAUUAGCGUGUGUGAGUGUGUGAGCAUGCACGAGUCAUAGGAGAUGCACUCUUGCGGUCGCACUAGUGUGGAAUUCUCGGGUGUCAAGG
B12: ENSMUSG00000004113.295|Cacna1b (ssRNA)
RNA: GGGAGUUCUACAGUCCGACGAUCGCUUCGAUAUCCGCAUGCUAGGGAGGCCACGAGAGAAAGGUUGCACACAGACAGGCAGGCACUCCUUGGUGUGGUCUCUCUGUUUUGAAACUUCUGAUGACUUCUUGGUGGCUUGUUGUCUUCUACCCCAUGUUUCUCACAGGAUCUGUGUGUGUGUGUGUGUGUGUGUGUGUGUGUGUGUGUGUGUGUGUUAGCAUGUGUGUAUUAGCGUGUGUGAGUGUGUGAGCAUGCACGAGUCAUAGGAGAUGCAGGUGUAUGUGUGUGGUGUGCAUAUGUGUAUCUCUUGCGGUCGCACUAGUGUGGAAUUCUCGGGUGUCAAGG
B13: ENSMUSG00000004113.305|Cacna1b (ssRNA)
RNA: GGGAGUUCUACAGUCCGACGAUCGCUUCGAUAUCCGCAUGCUAUGUUUUGAAACUUCUGAUGACUUCUUGGUGGCUUGUUGUCUUCUACCCCAUGUUUCUCACAGGAUCUGUGUGUGUGUGUGUGUGUGUGUGUGUGUGUGUGUGUGUGUGUGUUAGCAUGUGUGUAUUAGCGUGUGUGAGUGUGUGAGCAUGCACGAGUCAUAGGAGAUGCAGGUGUAUGUGUGUGGUGUGCAUAUGUGUAUGUGUGUGUGUGUGUGUGUGUGUGUAGGUGUGUUCAGCAAGUGGCUAUUGUCAACCAUAGGCUCUUGCGGUCGCACUAGUGUGGAAUUCUCGGGUGUCAAGG

Chain of TDP-43 (Q13148 whole entry): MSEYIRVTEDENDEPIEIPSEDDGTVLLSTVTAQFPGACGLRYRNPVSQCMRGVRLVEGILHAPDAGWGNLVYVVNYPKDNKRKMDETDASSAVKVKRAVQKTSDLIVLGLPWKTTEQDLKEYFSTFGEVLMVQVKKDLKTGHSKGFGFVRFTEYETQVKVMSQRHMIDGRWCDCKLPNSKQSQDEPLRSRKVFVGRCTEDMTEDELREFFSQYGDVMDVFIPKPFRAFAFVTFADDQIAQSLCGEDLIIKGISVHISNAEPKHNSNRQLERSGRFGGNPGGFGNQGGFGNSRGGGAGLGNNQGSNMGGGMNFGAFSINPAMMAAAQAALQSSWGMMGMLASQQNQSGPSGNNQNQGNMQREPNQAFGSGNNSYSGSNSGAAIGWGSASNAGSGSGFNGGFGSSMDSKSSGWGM

The test has as its target TDP-43 (Homo sapiens, UniProt Q13148 1-414). Kind of test: RNA Bind-n-Seq with designed 260-mer pool; 25 mM Tris-HCl, 150 mM KCl, 3 mM MgCl2, BSA (printed 500 mg/mL), 20 units/mL SUPERase IN; pH not stated; 500 nM RNA pool, 1 h, 4 C; TDP-43 5, 50, 500 nM; high values mean tight binding. The settings on record: protein: recombinant; tags: SBP (GST cleaved off with PreScission; pGEX-GST-SBP). The procedure, abridged: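 Recombinant SBP-tagged TDP-43 at 5, 50 or 500 nM was captured on streptavidin beads, then incubated 1 h at 4 °C with 500 nM of an in vitro-transcribed 260-nt 3′ UTR oligo pool in 25 mM Tris-HCl, 150 mM KCl, 3 mM MgCl2, BSA and SUPERase IN. Bound RNA was washed, eluted with biotin, reverse transcribed, PCR-amplified and sequenced. Binding is R, each oligo's mapped-read-normalized abundance in the bound sample divided by its abundance in input. Duplicates used two independent protein batches.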
Consider B1, for which the binding signal is 0.205 R (bound/input frequency ratio).
On to B2, for which the binding signal is 0.13 R (bound/input frequency ratio).
The result for B3 reads 2.21 R (bound/input frequency ratio); that for B4, 2.12 R (bound/input frequency ratio).
The result for B5 reads 5.22 R (bound/input frequency ratio); that for B6, 8.59 R (bound/input frequency ratio); that for B7, 5.2 R (bound/input frequency ratio).
With B8, the binding signal is 6.88 R (bound/input frequency ratio).
The result for B9 reads 6.93 R (bound/input frequency ratio); that for B10, 5.04 R (bound/input frequency ratio); that for B11, 5.7 R (bound/input frequency ratio).
As to B12, the binding signal was 5.7 R (bound/input frequency ratio).
The result for B13 reads 4.07 R (bound/input frequency ratio).
